The record followed here is PubChem BioAssay (EPA / NIEHS).

Active and inactive are the calls of the source. The calls were made as follows: active = hit-call score of the fitted dose curve at least 0.9, where 1 is the maximum; inactive = score below 0.9.

This assay can be described thus: BSK_4H_SRB: Viability Assessment in the BioMAP Diversity Plus: 4H Assay (AID 2283027).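 As to AC50: curves fitted both ways versus DMSO so AC50 may be loss or gain.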 Conditions: primary human endothelial cells (HUVEC). The procedure: BSK_4H is a cell-based, multiplexed-readout assay that uses umbilical vein endothelium, a human vascular primary cell, with measurements taken at 24 hours after chemical dosing in a 96-well plate.BSK_4H_SRB is an assay component measured in the BSK_4H assay. It measures […] related to cell death using Sulforhodamine staining technology.Data from the assay component BSK_4H_SRB was analyzed into 1 assay endpoint. This assay endpoint, BSK_4H_SRB, was analyzed with bidirectional fitting relative to DMSO as the negative control and baseline of activity. Using a type of viability reporter, gain or loss-of-signal activity can be used to understand changes in the signaling. Furthermore, this assay endpoint can be referred to as a primary readout, because this assay has produced multiple assay endpoints where this one serves a signaling function. To generalize the intended target to other relatable targets, this assay endpoint is annotated to the cell morphology intended target family, where the subfamily is cell conformation.
The levels of cell surface (or secreted, indicated by the prefix "s") biomarker endpoints were measured by ELISA. Overt cytotoxicity to cells in confluent adherent cultures (all systems other than the BT system) was assessed by measuring total protein levels using sulforhodamine B (SRB) staining in parallel cultures at the time of biomarker measurements, indicated as SRB endpoints. For proliferation assays for adherent cell types, individual cell types are cultured at sub-confluence and relative cell numbers quantified by SRB staining at time points optimized for each system (48 h: 3C and CASM3C systems; 72 h: BT and HDF3CGF systems; 96 h: SAg system). SRB was performed by staining cells with 0.1% SRB after fixation with 10% TCA and reading wells at 560 nm.Viability and proliferation of PBMC (T cells) was quantified by Alamar Blue reduction for the SAg and BT systems. For PBMC viability (referred to as PBMC Cytotoxicity within the assay endpoint names), cells were plated (75,000/well in a 96-well plate) and then chemical samples added for 1 h before addition of activators, SEB and TSST-1 (20 ng/mL final concentration each). Cells were incubated for 90 h. Then, Alamar Blue (20 uL/well) (Invitrogen, Cat DAL1100) was added for 6 h, and the plates were read with a fluorescence microplate reader at 546/580 nm (excitation/emission). For PBMC proliferation, cells were plated and activated as above but incubated for only 16 h prior to addition of Alamar Blue. Plates were read after 6 h.
In the case of `O=C=NCCCCCCN=C=O`, the result was inactive.
Still for that read-out and setting: with `OCCO` the entry was “inactive”.
As to `CCOC(=O)O[C@H](C)OC(=O)c1ccc2c(c1)cc(C(=O)NC1CCN(C(C)C)CC1)n2Cc1cc(-c2ccc(Cl)s2)on1`, the AC50 is 5.07 µM (active).
The same measure, in the same setting: next, `CCCCCCCC[Si](OCC)(OCC)OCC`: 32.8 µM (active); `CN1C(=O)N(c2ccccc2Br)Cc2cnc(Nc3ccc4c(c3)OCC(CO)O4)nc21` (stereo not given): 2.02 µM (active).
For the compound `CCO[Si](CCCNC(N)=O)(OCC)OCC`, the outcome was inactive.
As for `CCN(Cc1cccnc1)C(=O)c1cccc(Cl)c1[C@]1(C)C(=O)N(Cc2ccc(OC)cc2OC)c2ccc(Cl)cc21`, the AC50 was 5.38 µM (active).
Consider `CN(C)c1ccc(C(=C2C=CC(=[N+](C)C)C=C2)c2ccc(N(C)C)cc2)cc1`, for which the AC50 is 8.49 µM (active).
On the same count and under the same terms, next, `CCCCCc1ccc(N)cc1`: 11.7 µM (active).
With `c1ccc2n[nH]nc2c1`, the result was inactive.
On the same count and under the same terms, with `CCCCOC(=O)CC(CC(=O)OCCCC)(OC(C)=O)C(=O)OCCCC` the entry was “inactive”.
As to `Cc1oc2c(NC(=O)c3c(Cl)cccc3Cl)cccc2c1C(C)(C)O`, the concentration at half-maximal activity (AC50) is 15 µM (active).
Consider `O=c1ccc2ccccc2o1`, for which the outcome was inactive.
In the case of `OC12N=C(c3ccccc3)SC1Cc1cc(Cl)ccc12` (stereo not given), the outcome was inactive.
As to `Clc1cc(Cl)c2c(c1)N=C1CCCCCN1C2`, the outcome was inactive.
On the same count and under the same terms, with `O=C(O)Cc1cc(I)c(Oc2ccc(O)c(I)c2)c(I)c1` the entry was “inactive”; with `Cc1occc1C(=O)Nc1ccc(C(=O)N2CCC(F)(F)/C(=C\C(=O)N3CCC(N4CCCCC4)CC3)c3ccccc32)cc1`, “inactive”.
Consider `COc1cc(C(=O)NC2CCN(C)CC2)ccc1Nc1ncc2c(n1)N(C1CCCC1)CC(F)(F)C(=O)N2C`, for which the AC50 is 13.5 µM (active).
As to `Cc1cc2c(cc1C(F)(F)F)N(C(=O)Nc1ccc(Oc3cccnc3C)nc1)CC2`, the result was inactive.
Turning to `CC(C)(O)c1ccc(CNC(=O)c2cccnc2Oc2ccc3nonc3c2)cc1`, the outcome was inactive.
On the same count and under the same terms, next, `CC[C@@H]1C[C@H](N(Cc2cc(C(F)(F)F)cc(C(F)(F)F)c2)C(C)=O)c2cc(C(F)(F)F)ccc2N1C(=O)OC(C)C`: “inactive”; `c1ccc2ccccc2c1`: “inactive”; `COCC(C)OCC(C)OCC(C)O` (stereo not given): “inactive”.
For `NCc1cccc(C2CCN(C(=O)c3ccc(C#Cc4ccccc4F)o3)CC2)c1`, the AC50 is 15.1 µM (active).
On to `CCCCCCCCN(C)CCCCCCCC`, for which the outcome was inactive.
Turning to `CC(C)(C)c1csc(-c2cc3cc(OCc4ccccc4CC(=O)O)ccc3o2)n1`, the AC50 is 20 µM (active).
For `C[C@]12CC[C@@H]3c4ccc(O)cc4CC[C@H]3[C@@H]1CCC2=O`, the outcome was inactive.
Still for that read-out and setting: next, `CN1C(=O)CC[C@H]1c1cccnc1`: “inactive”.
Turning to `O=c1[nH]sc2ccccc12`, the AC50 was 20 µM (active).
Same read-out and setting: with `CCCCCCCCOC(=O)c1cc(O)c(O)c(O)c1` the figure was 15.1 µM (active); with `CC/C(=C(/CC)c1ccc(O)cc1)c1ccc(O)cc1`, 22.8 µM (active).
With `Cc1ccc2oc(CN(Cc3ccccc3)C(=O)Nc3c(F)cc(F)cc3F)c(-c3ccc(Cl)cc3)c2c1`, the result was inactive.
Same read-out and setting: next, `Cc1ccc(C(C)C)cc1`: “inactive”; `Cc1cccc2ccccc12`: “inactive”.
For the compound `COc1ccc2cc(S(=O)(=O)N[C@H](CC(=O)N[C@H](Cc3ccc(CN4[C@H](C)CCC[C@@H]4C)cc3)C(=O)N(C)C(C)C)c3ccc4c(c3)OCO4)ccc2c1`, the AC50 was 19.1 µM (active).
The same measure, in the same setting: with `CC(C)(C)c1cc(/C=C2\SC(N)=NC2=O)cc(C(C)(C)C)c1O` the figure was 28.7 µM (active).
With `CCCCCCCCCC(=O)O`, the result was inactive.
On the same count and under the same terms, with `CC(O)CC(C)(C)O` (stereo not given) the entry was “inactive”.
Take `Clc1ccccc1C(c1ccccc1)(c1ccccc1)n1ccnc1`: the AC50 was 24.9 µM (active).
For `c1ccc(C[n+]2cccc3ccccc32)cc1`, the result was inactive.
